Laboratory results taken from PubChem BioAssay (NCATS).
Results filed as inconclusive are left out. A number with no mark means an inactive call. Active and inactive are the calls of the source. Calls come from the whole dose curve; as a rule, active = well fitted inhibition curve with a large enough effect; inconclusive = small, poorly fitted or top-dose-only effect; inactive = flat fitted curve, though single readings scatter. Where a SMILES comes first, the peptide text is derived from it. [ ]: non-standard residue; d: D form. ξ: configuration not given here. dPhe(4-Cl) = N[C@H](Cc1ccc(Cl)cc1)C(=O)O; d2Nal = N[C@H](Cc1ccc2ccccc2c1)C(=O)O; ξPhe(βξ-Me) = CC(c1ccccc1)C(N)C(=O)O; dCit = NC(=O)NCCC[C@@H](N)C(=O)O; d3Pal = N[C@H](Cc1cccnc1)C(=O)O; GABA = NCCCC(=O)O

Target: Calcium and integrin-binding protein 1 (Homo sapiens) (UniProt Q99828)
Sequence (Q99828 whole entry, looked up): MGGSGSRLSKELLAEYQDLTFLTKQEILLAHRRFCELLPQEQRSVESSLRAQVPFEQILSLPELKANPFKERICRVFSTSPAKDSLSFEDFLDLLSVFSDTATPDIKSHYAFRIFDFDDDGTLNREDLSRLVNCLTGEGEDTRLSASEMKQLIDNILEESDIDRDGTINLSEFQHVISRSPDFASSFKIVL
Assay: Primary qHTS for Identification of Calcium Integrin Binding Protein 1 (CIB1) Competitor (AID 1508620);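 note: GST tagged CIB1 binding a fluorescein labelled alphaIIb integrin peptide tracer; top concentration of the series differs between compounds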
Conditions: CIB1-GST / FITC-alphaIIb peptide fluorescence polarization; series mostly up to 114 µM; activity change, negative = inhibition: at the top concentration
Method in brief: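 CIB1-GST (1 uM final) and compound incubated 15 min at room temperature before adding FITC-alphaIIb peptide tracer (100 nM final). Competition for binding read by fluorescence polarization (ex 480, em 540) after another 15 min at room temperature.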
% is set by controls: 0 for no effect and ±100 for the full control effect.

Row | SMILES | activity change, negative = inhibition
1 | CC(=O)N[C@H](Cc1ccc2ccccc2c1)C(=O)N[C@H](Cc1ccc(Cl)cc1)C(=O)N[C@H](Cc1cccnc1)C(=O)N[C@@H](CO)C(=O)N[C@@H](Cc1ccc(O)cc1)C(=O)N[C@H](CCCNC(N)=O)C(=O)N[C@@H](CC(C)C)C(=O)N[C@@H](CCCN=C(N)N)C(=O)N1CCC[C@H]1C(=O)N[C@H](C)C(N)=O (Ac-[d2Nal][dPhe(4-Cl)][d3Pal]SY[dCit]LRP[dA]-NH2) | 2.62% [at 30.2 µM]
2 | CC1(C)CC[C@]2(C(=O)O[C@@H]3O[C@H](CO[C@@H]4O[C@H](CO)[C@@H](O)[C@H](O)[C@H]4O[C@@H]4O[C@H](CO)[C@H](O)[C@H](O)[C@H]4O)[C@@H](O)[C@H](O[C@@H]4O[C@H](CO)[C@@H](O)[C@H](O)[C@H]4O)[C@H]3O)CC[C@]3(C)C(=CCC4[C@@]5(C)CC[C@H](O[C@@H]6OC[C@@H](O)[C@H](O)[C@H]6O)[C@@](C)(C(=O)O)C5CC[C@]43C)[C@@H]2C1 (some centres not stated) | 0.475% [at 12.4 µM]
3 | COc1cc2c(cc1OC)CC(=O)N(CCCNC[C@H]1Cc3cc(OC)c(OC)cc31)CC2 | 2.07%
4 | C[S+](CC[C@H](N)C(=O)[O-])C[C@H]1O[C@@H](n2cnc3c(N)ncnc32)[C@H](O)[C@@H]1O (some centres not stated) | 0.492%
5 | COC(=O)C1=CO[C@@H](O[C@@H]2O[C@H](CO)[C@@H](O)[C@H](O)[C@H]2O)C2C1C(=O)C[C@H]2C (some centres not stated) | 2.21% [at 57.7 µM]
6 | CC(C)C(C#N)O[C@@H]1O[C@H](CO[C@@H]2O[C@@H](C)[C@H](O)[C@@H](O)[C@H]2O)[C@@H](O)[C@H](O)[C@H]1O (some centres not stated) | -1.09% [at 57.7 µM]
7 | CC1NC(=O)CCCNC(=O)C(Cc2c[nH]c3ccccc23)NC(=O)C(C)NC(=O)C(C(C)C)NC(=O)C(C(C)c2ccccc2)NC(=O)C(C(C)C)NC1=O (stereo not drawn) (cyclo([GABA]AV[ξPhe(βξ-Me)]VAW); configuration not given here) | -3.31% [at 30.2 µM]
8 | C=C(C(=O)O)C1CCC2(C)CCC(O)C(=C)C2C1 (configuration not stated) | -1.91%
9 | COC(=O)[C@@H](O)[C@H]1[C@@]2(C)CC3(O)[C@@H](C(=O)[C@H]2O)[C@]24O[C@]25CC(=O)O[C@@H](c2ccoc2)[C@]5(C)CCC4[C@]13C (some centres not stated) | -8.07% [at 57.7 µM]
10 | CCCOC(c1cc2nccc(C(=O)O)c2[nH]1)c1ccccc1Cl (configuration not stated) | -2.45%
11 | CC1(C)C[C@H](O)C[C@@]2(C)OC(=O)C=C12 | -0.151% [at 228 µM]
12 | C/C=C/c1ccc(O[C@@H]2O[C@H](CO)[C@@H](O)[C@H](O)[C@H]2O)c(OC)c1 | 2.3% [at 57.7 µM]
13 | CCCOc1ccc(-c2nc(OC)c3ccccc3n2)cc1 | 3.62%

Test system: not listed separately
Assay: Primary qHTS for inhibitors of nuclear receptor binding SET domain protein 2 (NSD2) in an isogenic RCH-ACV NSD2 p.E1099K mutant (9B) (AID 1645876); note: nearly all actives have a fitted effect of over 70% in size; note: potency is the fitted concentration of half-maximal effect
Conditions: RCH-ACV (leukaemia line) NSD2 E1099K (9B) viability, CellTiter-Glo, 72 h; series mostly up to 44.9 µM; activity change, negative = viability loss: at the top concentration

Row | SMILES | activity change, negative = viability loss | outcome | Potency
14 | Cn1c(=O)cc(N2CCCC(N)C2)n(Cc2cc(F)ccc2C#N)c1=O (configuration not stated) | -7.89% | – | –
15 | CC1(C)CCCC2(C)C1CC=C1C(=O)OC(O)C12O (configuration not stated) | -29% | – | –
16 | C=CC1C(OC2OC(CO)C(O)C(O)C2O)OC=C(C(=O)OC)C1CC1CC(=O)CC(CCc2ccc(O)cc2)O1 (configuration not stated) | -2.99% [at 17.3 µM] | – | –
17 | CC1CCC23COC(=O)C2=CC(O)CC3C1(C)CCC1=CC(O)OC1=O (configuration not stated) | – | inactive | –
18 | CC1(CCOC2OC(CO)C(O)C(O)C2O)CCC23OC2(C1)C(O)CC1C(C)(C(=O)O)CCCC13C (configuration not stated) | -6.3% [at 17.3 µM] | – | –
19 | CC(=O)O[C@@H]1C[C@H](O)[C@@]23CO[C@H](O)[C@]1(C)C2C[C@@H](O)[C@]1(C)C3C(=O)[C@H](OC(C)=O)[C@@]2(C)[C@H](c3ccoc3)C[C@H]3O[C@]321 (some centres not stated) | – | – | 0.0342 µM (active)
20 | C[C@@H]1C(=O)O[C@H]2[C@H](O)C34[C@H]5C[C@@H](C(C)(C)C)C36[C@@H](OC(=O)[C@@H]6O)O[C@@]4(C(=O)O5)[C@@]12O (some centres not stated) | – | inactive [at 17.3 µM] | –
21 | C[C@@H]1O[C@@H](O[C@H]2[C@@H](OC(=O)[C@]34CCC(C)(C)CC3C3=CCC5[C@@]6(C)C[C@H](O)[C@H](O[C@@H]7O[C@H](C(=O)O)[C@@H](O)[C@H](O)[C@H]7O)[C@@](C)(C(=O)O)C6CC[C@@]5(C)[C@]3(C)CC4)OC[C@H](O)[C@@H]2O)[C@H](O)[C@H](O)[C@H]1O[C@@H]1OC[C@@H](O)[C@H](O)[C@H]1O (some centres not stated) | -12% [at 9.23 µM] | – | –
22 | CCC(C)C(=O)OC1CC(O)C23C4OCC5(C(O)CC2C1(C)C(O)O4)C3C(=O)CC1(C)C(c2ccoc2)CC2OC215 (configuration not stated) | – | – | 0.399 µM (active)
23 | CC(=O)OC1C[C@@]2(C)[C@@H](CC[C@@H](C)[C@]23Cc2c(O)cc4c(c2O3)CNC4=O)C(C)(C)[C@@H]1O (some centres not stated) | -17% [at 17.3 µM] | – | –
24 | C=CC(C)(C)C12C=C(OC)C(=O)N3C(C(C)C)C(=O)NC31N(OC)c1ccccc12 (configuration not stated) | -5.21% [at 17.3 µM] | – | –
25 | CC(C)=CC/C=C(\C)[C@H]1CC[C@]2(C)[C@@H]1[C@H](O)C[C@@H]1[C@@]3(C)CC[C@H](O)C(C)(C)[C@@H]3[C@@H](O[C@@H]3O[C@H](CO)[C@@H](O)[C@H](O)[C@H]3O)C[C@]12C | -14.3% | – | –
26 | C[C@H]1CC[C@@H]2N(C1)C[C@@H]1[C@H]([C@@H](O)[C@H](O)[C@]3(O)[C@H]1C[C@@]14OC5(O)[C@@H](C[C@@H](O)[C@@H]31)[C@]4(C)CC[C@@H]5O)[C@]2(C)O | -7.95% [at 17.3 µM] | – | –
27 | C[C@@H]1O[C@@H](OC[C@H]2O[C@@H](Oc3cc(O)cc4c3C(=O)C(O)(Cc3ccc(O)cc3)O4)[C@H](O)[C@@H](O)[C@@H]2O)[C@H](O)[C@H](O)[C@H]1O (some centres not stated) | – | inactive [at 17.3 µM] | –
28 | C[C@@H]1C[C@@H]([C@@H](O)C(C)(C)O)O[C@H]2C[C@@]3(C)C(=C12)C[C@H](O)[C@H]1[C@@]2(C)CCC(=O)C(C)(C)C2CC[C@@]13C (some centres not stated) | -3.53% [at 17.3 µM] | – | –
29 | C=C(C)C1CCC(C)C12CC(O)C1(C)OC1C2OC(=O)C(N)CCC(=O)O (configuration not stated) | -0.392% | – | –
30 | C[C@@H]1C[C@@H]2O[C@H]2/C=C\C=C\C(=O)Cc2c(Cl)c(O)cc(O)c2C(=O)O1 | – | – | 1.01 µM (active)
31 | Cc1c(CN2CCN(C(=O)C(C)O)CC2)sc2c(N3CCOCC3)nc(-c3cnc(N)nc3)nc12 (configuration not stated) | – | – | 0.0578 µM (active)
32 | CC(C)C(N)C(=O)OCCOCn1cnc2c(=O)[nH]c(N)nc21 (configuration not stated) | -13.3% | – | –
33 | C1CCC[C@H]2CCCN3CC[C@@H](CCCCCC[C@@H]4CCCN5CC[C@@H](CC1)O[C@@H]45)O[C@@H]23 | -4.42% [at 0.177 µM] | – | –

Row | SMILES | activity change, negative = viability loss | outcome | Potency
34 | COC(=O)N(C)c1c(N)nc(-c2nn(Cc3ccccc3F)c3ncccc23)nc1N | -15% | – | –
35 | C=C(CCC1=C(C)[C@H]2[C@H](CC3[C@@H]4CC=C5C[C@@H](O)C[C@@H](O)[C@]5(C)C4[C@H](O)C[C@@]32C)O1)CO[C@@H]1O[C@H](CO)[C@@H](O)[C@H](O)[C@H]1O (some centres not stated) | – | – | 0.483 µM (active)
36 | CC1=C(C(=O)O)/C(=C\CO[C@@H]2O[C@H](CO)[C@@H](O)[C@H](O)[C@H]2O)C(OC(=O)/C=C\c2ccc(O)cc2)C1 (some centres not stated) | -16% [at 17.3 µM] | – | –
37 | CC1CCC2C(C(=O)O)=COC(O[C@@H]3O[C@H](CO)[C@@H](O)[C@H](O)[C@H]3O)C12 (some centres not stated) | -13.2% | – | –
38 | CC(C)=CCC/C(C)=C/Cc1ccc(O)c(C2OC(=O)c3cc(C(=O)O)cc(O)c32)c1O (configuration not stated) | -17.7% [at 17.3 µM] | – | –
39 | C[C@@H]1O[C@@H](OC[C@H]2O[C@@H](OC(CCCCc3ccc(O)cc3)CCc3ccc(O)cc3)[C@H](O)[C@@H](O)[C@@H]2O)[C@H](O)[C@H](O)[C@H]1O (some centres not stated) | -22.4% [at 17.3 µM] | – | –
40 | CC(=O)N[C@H](Cc1ccc2ccccc2c1)C(=O)N[C@H](Cc1ccc(Cl)cc1)C(=O)N[C@H](Cc1cccnc1)C(=O)N[C@@H](CO)C(=O)N[C@@H](Cc1ccc(O)cc1)C(=O)N[C@H](CCCNC(N)=O)C(=O)N[C@@H](CC(C)C)C(=O)N[C@@H](CCCN=C(N)N)C(=O)N1CCC[C@H]1C(=O)N[C@H](C)C(N)=O (Ac-[d2Nal][dPhe(4-Cl)][d3Pal]SY[dCit]LRP[dA]-NH2) | – | inactive [at 17.3 µM] | –
41 | CC1(C)CC[C@]2(C(=O)O[C@@H]3O[C@H](CO[C@@H]4O[C@H](CO)[C@@H](O)[C@H](O)[C@H]4O[C@@H]4O[C@H](CO)[C@H](O)[C@H](O)[C@H]4O)[C@@H](O)[C@H](O[C@@H]4O[C@H](CO)[C@@H](O)[C@H](O)[C@H]4O)[C@H]3O)CC[C@]3(C)C(=CCC4[C@@]5(C)CC[C@H](O[C@@H]6OC[C@@H](O)[C@H](O)[C@H]6O)[C@@](C)(C(=O)O)C5CC[C@]43C)[C@@H]2C1 (some centres not stated) | -8.77% [at 9.23 µM] | – | –
42 | COc1cc2c(cc1OC)CC(=O)N(CCCNC[C@H]1Cc3cc(OC)c(OC)cc31)CC2 | -3.8% | – | –
43 | C[S+](CC[C@H](N)C(=O)[O-])C[C@H]1O[C@@H](n2cnc3c(N)ncnc32)[C@H](O)[C@@H]1O (some centres not stated) | – | inactive | –
44 | COC(=O)C1=CO[C@@H](O[C@@H]2O[C@H](CO)[C@@H](O)[C@H](O)[C@H]2O)C2C1C(=O)C[C@H]2C (some centres not stated) | 3.73% | – | –
45 | CC(C)C(C#N)O[C@@H]1O[C@H](CO[C@@H]2O[C@@H](C)[C@H](O)[C@@H](O)[C@H]2O)[C@@H](O)[C@H](O)[C@H]1O (some centres not stated) | 2.12% [at 17.3 µM] | – | –
46 | CC1NC(=O)CCCNC(=O)C(Cc2c[nH]c3ccccc23)NC(=O)C(C)NC(=O)C(C(C)C)NC(=O)C(C(C)c2ccccc2)NC(=O)C(C(C)C)NC1=O (stereo not drawn) (cyclo([GABA]AV[ξPhe(βξ-Me)]VAW); configuration not given here) | -26.7% [at 17.3 µM] | – | –
47 | C=C(C(=O)O)C1CCC2(C)CCC(O)C(=C)C2C1 (configuration not stated) | -3.63% | – | –
48 | COC(=O)[C@@H](O)[C@H]1[C@@]2(C)CC3(O)[C@@H](C(=O)[C@H]2O)[C@]24O[C@]25CC(=O)O[C@@H](c2ccoc2)[C@]5(C)CCC4[C@]13C (some centres not stated) | -4.75% [at 17.3 µM] | – | –
49 | CCCOC(c1cc2nccc(C(=O)O)c2[nH]1)c1ccccc1Cl (configuration not stated) | -0.0134% | – | –
50 | CC1(C)C[C@H](O)C[C@@]2(C)OC(=O)C=C12 | -13.2% [at 91.9 µM] | – | –
51 | C/C=C/c1ccc(O[C@@H]2O[C@H](CO)[C@@H](O)[C@H](O)[C@H]2O)c(OC)c1 | -19.2% | – | –
52 | CCCOc1ccc(-c2nc(OC)c3ccccc3n2)cc1 | -4.75% | – | –
